# Activity calls are given as the source filed them. How the source made its calls: active means hit-call score of the fitted dose curve at least 0.9, where 1 is the maximum; inactive means score below 0.9.
# Legend:
# [1] = CCTE_Shafer_MEA_acute_spike_number: CCTE's Neural Acute Assay for Total Number of Spikes, Shafer Lab (AID 2284008);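 on AC50: curve fitted for decrease in spike count so AC50 reflects inhibitors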
# Summary of the method: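 Cortical neurons from rat, matured to DIV 13 or 15 on microelectrode arrays, are recorded at 37 C before and during 40-min exposure to 0.03-40 uM compound. Wells need >/= 10 active electrodes.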
# [2] = CCTE_Shafer_MEA_acute_firing_rate_mean: CCTE's Neural Acute Assay for Mean Firing Rate, Shafer Lab (AID 2284009);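 further: analyzed for loss of signal so actives lower firing rate relative to DMSO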
# Summary of the method: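 Percent change in well-mean firing rate was derived from extracellular spikes detected at 8x rms noise (300-5000 Hz band-pass) before and after a 40-min compound exposure. Cultures were primary rat cortical neurons, tested at 0.03-40 uM.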
# [3] = CCTE_Harrill_HTTr_Viability_MCF7: CCTE's 6-hour Cell Viability Assessment for the High-Throughput Transcriptomics (HTTr) Platform, in MCF-7 cells cultured in DMEM + 10% fetal bovine serum, Harrill Lab (AID 2284010)
# Summary of the method: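 Membrane integrity was scored by high-content imaging of propidium iodide dye exclusion after a 6 h exposure across an eight-point dilution series. Data were fitted bidirectionally relative to DMSO as negative control and baseline.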
# [4] = CCTE_Simmons_MITO_basal_resp_rate: CCTE's HepG2 Seahorse XF Respirometric Screening Assay at Basal Respiratory State, Simmons Lab (AID 2284001); details: actives raise or lower the signal
# Summary of the method: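 HepG2 respirometry; 7-pt titration 125 nM–100 uM final; kinetic OCR at 6 min intervals for 72 min; n=3 biological, technical singles; DMSO baseline, gain or loss fit; fenpyroximate (decrease) and 2,4-DNP (increase) controls.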
# [5] = CCTE_Simmons_MITO_max_resp_rate: CCTE's HepG2 Seahorse XF Respirometric Screening Assay at Maximal Respiratory State [uncoupled], Simmons Lab (AID 2284002); details: actives raise or lower the signal
# Summary of the method: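 Maximal respiration in HepG2 cells is recorded as OCR by Seahorse XF following FCCP injection. Compounds span 125 nM–100 uM final; activity is called in either direction against DMSO.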
# [6] = CCTE_Simmons_MITO_inhib_resp_rate: CCTE's HepG2 Seahorse XF Respirometric Screening Assay at Inhibited Respiratory State [full ETC block], Simmons Lab (AID 2284006); details: actives raise or lower the signal
# Summary of the method: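 HepG2 cells on Seahorse XF96; oxygen consumption measured after test compound, then FCCP, then rotenone/antimycin A injections over 72 min. Test chemicals at 7 concentrations, 125 nM–100 uM final. OCR fitted bidirectionally versus DMSO.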
compound,measurement,setting,value
CCCCC(CC)COP(=O)(OCC(CC)CCCC)OCC(CC)CCCC (stereo not given),outcome,[1],inactive
same,outcome,[2],inactive
same,outcome,[3],inactive
CN(C)C(=O)NC1(c2ccccc2)CCN(CC[C@@]2(c3ccc(F)c(F)c3)CN(C(=O)c3ccccc3)CCO2)CC1,AC50,[1],4.16 µM (active)
same,AC50,[2],4.14 µM (active)
same,outcome,[3],inactive
CCCCCCC(CCCCCCCCCCC(=O)OCC(COC(C)=O)OC(C)=O)OC(C)=O (stereo not given),outcome,[3],inactive
CCc1cc(C2=C(C(=O)O)N(c3ccccc3C(F)(F)F)S(=O)(=O)c3ccccc32)cc2c1OCO2,outcome,[4],inactive
same,outcome,[5],inactive
same,outcome,[6],inactive
same,outcome,[1],inactive
same,outcome,[2],inactive
same,outcome,[3],inactive
CC(C)c1cccc(C(C)C)c1NC(=O)NS(=O)(=O)c1cc(C(C)(C)O)co1,outcome,[3],inactive
CC(N)=O,outcome,[1],inactive
same,outcome,[2],inactive
same,outcome,[3],inactive
O=C(O)CC(O)(CC(=O)O)C(=O)O,outcome,[3],inactive
CCCCCCCC(=O)OC,outcome,[3],inactive
CS(=O)(=O)c1ccc([C@@H](C[C@H]2CCC(=O)C2)C(=O)Nc2cnccn2)cc1Cl,outcome,[3],inactive
C=CCc1ccc(OC)c(OC)c1,outcome,[3],inactive
OCC(CO)n1cnc(-c2ccc(F)cc2)c1-c1ccnc(Oc2ccccc2)n1,outcome,[1],inactive
same,outcome,[2],inactive
same,outcome,[3],inactive
COc1ccc(OC(F)(F)F)cc1CN[C@H]1CCCN[C@H]1c1ccccc1,AC50,[1],1.72 µM (active)
same,AC50,[2],1.73 µM (active)
same,outcome,[3],inactive
CCCC(=O)O,outcome,[1],inactive
same,outcome,[2],inactive
same,outcome,[3],inactive
COC(=O)CCCC(=O)OC,outcome,[3],inactive
CC(C)COC(=O)CCCCC(=O)OCC(C)C,outcome,[1],inactive
same,outcome,[2],inactive
same,outcome,[3],inactive
CN(C)C(=O)NC1(c2ccccc2)CCN(CCC[C@]2(c3ccc(Cl)c(Cl)c3)CCCN(C(=O)c3ccccc3)C2)CC1,outcome,[1],inactive
same,outcome,[2],inactive
same,outcome,[3],inactive
C/C=C/c1ccc(OC)cc1,outcome,[1],inactive
same,outcome,[2],inactive
same,outcome,[3],inactive
c1ccc2occc2c1,outcome,[1],inactive
same,outcome,[2],inactive
same,outcome,[3],inactive
O=C(N[C@@H](c1ccccc1)[C@@H]1CCCCN1)c1cccc(C(F)(F)F)c1Cl,AC50,[1],4.39 µM (active)
same,AC50,[2],4.39 µM (active)
same,outcome,[3],inactive
O=C(O)CN(CC(=O)O)CC(=O)O,outcome,[1],inactive
same,outcome,[2],inactive
same,outcome,[3],inactive
CC(C)NCC(O)c1ccc(O)c(O)c1 (stereo not given),outcome,[1],inactive
same,outcome,[2],inactive
same,outcome,[3],inactive
CCCC[C@H]1CN(CC2CCOCC2)C(=O)OC12CCN(C1(C)CCN(C(=O)c3c(C)ncnc3C)CC1)CC2,outcome,[3],inactive
Oc1ccc(O)cc1,outcome,[1],inactive
same,outcome,[2],inactive
same,outcome,[3],inactive
CCCCOC(=O)CCCCC(=O)OCCCC,outcome,[3],inactive
CC(=O)S[C@H](C(=O)N[C@H]1Cc2ccccc2[C@H]2CCC[C@@H](C(=O)O)N2C1=O)C(C)C,outcome,[3],inactive
NC(=Nc1ccccc1)Nc1ccccc1,AC50,[1],2.02 µM (active)
same,AC50,[2],2.03 µM (active)
same,outcome,[3],inactive
NC1CCCCC1,outcome,[3],inactive
CN(C)CCCN1c2ccccc2Sc2ccc(Cl)cc21,outcome,[1],inactive
same,outcome,[2],inactive
same,AC50,[3],77.1 µM (active)

# Source: PubChem BioAssay (EPA / NIEHS)
